Measurements from PubChem BioAssay (EPA / NIEHS).
The source made the active and inactive calls. The calls were made as follows: active = hit-call score of the fitted dose curve at least 0.9, where 1 is the maximum; inactive = score below 0.9.

Assays:
[1] = APR_HepG2_CellLoss_1hr: Apredica 1-hour HepG2 Assay for Cell Loss (AID 2282668); conditions: high-content imaging;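 also: curves fitted both ways against DMSO so gain or loss of cells counts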
Procedure, shortened: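 HepG2 cells were treated for 1 h with compound at 0.39–200 uM, in duplicate, in 0.5% DMSO. After formaldehyde fixation, Hoechst 33342-stained nuclei were imaged on an ArrayScan to count cells. Data were fitted bidirectionally versus DMSO.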

[2] = APR_HepG2_MicrotubuleCSK_1hr: Apredica 1-hour HepG2 Assay for Microtubule CSK Stabilty (AID 2282669); conditions: HepG2 microtubule cytoskeleton imaging, actives raise or lower the signal
Procedure, shortened: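 HepG2 cells exposed 1 h to 0.39–200 uM compound (0.5% DMSO, duplicates), then formaldehyde-fixed, permeabilized and immunostained for alpha-tubulin with Hoechst nuclei. Imaged by ArrayScan high-content analysis; bidirectional fit versus DMSO.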

[3] = APR_HepG2_NuclearSize_1hr: Apredica 1-hour HepG2 Assay for Nuclear Size (AID 2282670); conditions: high-content imaging, actives raise or lower the signal
Procedure, shortened: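 HepG2 cells dosed 1 hr with 0.39–200 uM compound (0.5% DMSO), formaldehyde-fixed, Hoechst 33342-stained and imaged at 20x; nuclear diameter from nuclear stain, fitted bidirectionally against DMSO.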

[4] = APR_HepG2_MitoticArrest_1hr: Apredica 1-hour HepG2 Assay for Mitotic Arrest (AID 2282672); conditions: high-content imaging, actives raise or lower the signal
Procedure, shortened: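 HepG2 cells exposed 1 hr to compounds at 0.39–200 uM (0.5% v/v DMSO final), then fixed in 3.7% formaldehyde and immunostained for phospho-histone H3 with Hoechst 33342. Mitotic arrest scored by automated fluorescence imaging, fitted bidirectionally versus DMSO.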

[5] = APR_HepG2_MitoMass_1hr: Apredica 1-hour HepG2 Assay for Mitochondrial Mass (AID 2282674); conditions: high-content imaging, actives raise or lower the signal
Procedure, shortened: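 HepG2 cells dosed 1 hr with 0.39-200 uM compound (0.5% DMSO), duplicate wells. Mitochondria stained with 250 nM MitoTracker Red CMXRos for 30 min before formaldehyde fixation, imaged at 20x by ArrayScan; bidirectional fit versus DMSO.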

[6] = APR_HepG2_MitoMembPot_1hr: Apredica 1-hour HepG2 Assay for Mitochondrial Membrane Potential (AID 2282675); conditions: imaging, actives raise or lower the signal
Procedure, shortened: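 HepG2 cells dosed 1 hour with 0.39–200 uM compound in duplicate, 0.5% DMSO final. MitoTracker Red CMXRos (250 nM, 30 min) loaded before formaldehyde fixation; fluorescence quantified by high-content imaging, bidirectional fitting versus DMSO.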

[7] = APR_HepG2_CellCycleArrest_24hr: Apredica 24-hour HepG2 Assay for Cell Cycle Arrest (AID 2282905); conditions: imaging, actives raise or lower the signal;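 also: cell cycle arrest scored as ratio of 2N to 4N nuclear DNA content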
Procedure, shortened: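 HepG2 cells were exposed to compounds at 0.39–200 uM (ten concentrations, duplicate) in 0.5% v/v DMSO for 24 hr. After formaldehyde fixation and Triton permeabilization, Hoechst 33342-stained nuclei were imaged at 20x; DNA content was quantified, with bidirectional fitting against DMSO.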

[8] = APR_HepG2_StressKinase_1hr: Apredica 1-hour HepG2 Assay for Stress Kinase (AID 2282906); conditions: HepG2 stress kinase (phospho-c-Jun) imaging, actives raise or lower the signal
Procedure, shortened: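 HepG2 cells dosed 0.39-200 uM (0.5% DMSO) for 1 h, then formaldehyde-fixed. Stress kinase read by phospho-c-Jun immunofluorescence using high-content imaging; bidirectional fit vs DMSO.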

[9] = APR_HepG2_NuclearSize_24hr: Apredica 24-hour HepG2 Assay for Nuclear Size (AID 2282907); conditions: high-content imaging, actives raise or lower the signal
Procedure, shortened: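 HepG2 human liver cells were exposed for 24 hr to compounds at 0.39–200 uM (ten concentrations, duplicate) in 0.5% v/v DMSO. They were then formaldehyde-fixed, Triton-permeabilized and Hoechst 33342-stained, and nuclear diameter was imaged at 20x. Bidirectional fits were made against DMSO.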

[10] = APR_HepG2_CellLoss_24hr: Apredica 24-hour HepG2 Assay for Cell Loss (AID 2282908); conditions: high-content imaging;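 as to AC50: fit in both directions so a hit may be cell loss or gain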
Procedure, shortened: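 Compounds were tested at 0.39–200 uM in duplicate with 0.5% v/v DMSO final. Cells were then fixed in 3.7% formaldehyde, Hoechst 33342 nuclei were imaged at 20x by HCS, and cell number was fitted bidirectionally against DMSO.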

[11] = APR_HepG2_MicrotubuleCSK_24hr: Apredica 24-hour HepG2 Assay for Microtubule CSK Stabilty (AID 2282909); conditions: HepG2 microtubule cytoskeleton imaging, actives raise or lower the signal
Procedure, shortened: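 HepG2 cells exposed 24 h to compounds at 0.39–200 uM (duplicate, 0.5% v/v DMSO final), then fixed, permeabilized and immunostained for alpha-tubulin with Hoechst 33342. Cytoskeleton imaged at 20x; bidirectional fit versus DMSO baseline.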

[12] = APR_HepG2_MitoticArrest_24hr: Apredica 24-hour HepG2 Assay for Mitotic Arrest (AID 2282910); conditions: high-content imaging, actives raise or lower the signal
Procedure, shortened: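 HepG2 human liver cells were exposed to compounds at 0.39–200 uM (10 concentrations, duplicate) in 0.5% v/v DMSO for 24 hr, then fixed and immunostained for phospho-histone H3 with Hoechst 33342. Mitotic arrest came from HCS fluorescent imaging, fitted bidirectionally against DMSO.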

[13] = APR_HepG2_MitoMass_24hr: Apredica 24-hour HepG2 Assay for Mitochondrial Mass (AID 2282912); conditions: high-content imaging, actives raise or lower the signal
Procedure, shortened: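 Human HepG2 liver cells were exposed for 24 hr to compounds at 0.39–200 uM (duplicates, 0.5% v/v DMSO final). They were stained live with 250 nM MitoTracker Red CMXRos for 30 min, fixed in 3.7% formaldehyde, and imaged by HCS fluorescence; signals were fitted bidirectionally against DMSO.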

[14] = APR_HepG2_CellCycleArrest_72hr: Apredica 72-hour HepG2 Assay for Cell Cycle Arrest (AID 2282914); conditions: high-content imaging, actives raise or lower the signal
Procedure, shortened: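 Using multiplexed high-content imaging, HepG2 nuclei stained with Hoechst 33342 (2 ug/mL) were analysed for DNA content after fixation and permeabilization. Treatment lasted 72 hr across 0.39–200 uM in duplicate with final DMSO 0.5% v/v; DMSO served as negative control.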

[15] = APR_HepG2_CellLoss_72hr: Apredica 72-hour HepG2 Assay for Cell Loss (AID 2282915); conditions: high-content imaging
Procedure, shortened: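 HepG2 cells were exposed for 72 hr to compounds at 0.39–200 uM (ten concentrations, duplicate) in 0.5% v/v final DMSO. Nuclei were stained with Hoechst 33342 after 3.7% formaldehyde fixation, imaged at 20x, and counted; fits bidirectional versus DMSO.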

[16] = APR_HepG2_p53Act_1hr: Apredica 1-hour HepG2 Assay for p53 Activation (AID 2282671); conditions: high-content imaging, actives raise or lower the signal
Procedure, shortened: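 HepG2 cells treated 1 h with compound at 0.39–200 uM (10 concentrations, duplicate) in 0.5% DMSO. Formaldehyde-fixed, permeabilised cells immunostained for p53 with Hoechst 33342; high-content imaging, bidirectional fit versus DMSO.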

[17] = APR_HepG2_MitoMembPot_24hr: Apredica 24-hour HepG2 Assay for Mitochondrial Membrane Potential (AID 2282911); conditions: imaging, actives raise or lower the signal
Procedure, shortened: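 Mitochondrial dye uptake (MitoTracker Red CMXRos, 250 nM, 30 min pre-fixation) in HepG2 after 24 hr compound exposure, 0.39–200 uM; ArrayScan images at 20x, activity fitted in both directions relative to DMSO.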

[18] = APR_HepG2_p53Act_24hr: Apredica 24-hour HepG2 Assay for p53 Activation (AID 2282913); conditions: high-content imaging, actives raise or lower the signal;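 also: p53 protein immunofluorescence averaged per cell in HepG2 with Hoechst nuclei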
Procedure, shortened: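 Following 24 hr dosing of HepG2 at 0.39–200 uM, the cells undergo formaldehyde fixation, Triton permeabilization and multiplexed antibody labeling that includes p53 (Cy5). Signal from the imaging is referenced to DMSO solvent controls.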

[19] = APR_HepG2_P-H2AX_1hr: Apredica 1-hour HepG2 Assay for H2AX Phosphorylation (AID 2282673); conditions: high-content imaging, actives raise or lower the signal
Procedure, shortened: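 HepG2 dosed 1 hr at 0.39-200 uM (0.5% DMSO final), duplicate. Fixed in 3.7% formaldehyde, Triton permeabilized, immunostained for phospho-histone H2A.x (1:200) with Hoechst 33342; ArrayScan 20x imaging, bidirectional fit vs DMSO.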

Measured: AC50

O=[N+]([O-])c1cc(C(F)(F)F)c(Cl)c([N+](=O)[O-])c1Nc1ncc(C(F)(F)F)cc1Cl
inactive: [2] | [3] | [4] | [9] | [12] | [13]
active: [1] 94.8 µM | [5] 103 µM | [6] 15 µM | [7] 1.37 µM | [8] 9.87 µM | [10] 49.5 µM | [11] 1.14 µM | [14] 0.676 µM | [15] 1.33 µM

CC(C)N(C(=O)SCC(Cl)=C(Cl)Cl)C(C)C
active: [10] 113 µM | [15] 110 µM
not listed: [4] | [19]
inactive: all other assays above

CSc1nc(NC(C)C)nc(NC(C)C)n1
not listed: [4] | [6] | [11] | [16] | [19]
inactive: all other assays above

CC(=NC#N)N(C)Cc1ccc(Cl)nc1
not listed: [4] | [11] | [16] | [17] | [19]
inactive: all other assays above

COP(=O)(NC(C)=O)SC (configuration not stated)
not listed: [4] | [16] | [17]
inactive: all other assays above

CCCCOC(=O)[C@@H](C)Oc1ccc(Oc2ccc(C#N)cc2F)cc1
active: [7] 96.9 µM | [15] 99.2 µM
not listed: [4] | [11] | [16] | [17] | [19]
inactive: all other assays above

COP(=O)(OC)SCn1c(=O)oc2cc(Cl)cnc21
active: [10] 32.9 µM | [11] 30.2 µM | [14] 47.4 µM | [15] 37.8 µM
not listed: [6] | [16] | [17] | [19]
inactive: all other assays above

CCC(CC)Nc1c([N+](=O)[O-])cc(C)c(C)c1[N+](=O)[O-]
active: [17] 84.3 µM | [15] 108 µM
not listed: [11] | [16]
inactive: all other assays above

CCOP(=S)(Oc1cnc(C(C)(C)C)nc1)OC(C)C (configuration not stated)
active: [7] 152 µM | [14] 113 µM | [15] 82.7 µM
not listed: [11] | [16] | [19]
inactive: all other assays above

C[Si](Cn1cncn1)(c1ccc(F)cc1)c1ccc(F)cc1
active: [15] 57.8 µM
not listed: [6] | [16] | [19]
inactive: all other assays above

CCOP(=O)(OCC)Oc1cc(C)nc(C(C)C)n1
not listed: [4] | [6] | [16] | [17] | [19]
inactive: all other assays above

CCOP(=S)(OCC)OC(Cl)C(Cl)(Cl)Cl (configuration not stated)
active: [10] 97.5 µM | [14] 165 µM | [15] 144 µM
not listed: [4] | [6] | [11] | [16] | [17] | [19]
inactive: all other assays above

CN(C)C(=O)Nc1cccc(C(F)(F)F)c1
not listed: [4] | [6] | [11] | [16] | [17]
inactive: all other assays above

CSC1=N[C@@](C)(c2ccccc2)C(=O)N1Nc1ccccc1
active: [15] 12.2 µM
not listed: [11] | [17] | [19]
inactive: all other assays above

CCCOCC(=Nc1ccc(Cl)cc1C(F)(F)F)n1ccnc1
active: [15] 100 µM
not listed: [4] | [17] | [19]
inactive: all other assays above

CC(Oc1cccc(Cl)c1)C(=O)O (configuration not stated)
not listed: [4] | [6] | [11] | [16] | [19]
inactive: all other assays above

COc1cccc(C(=O)NN(C(=O)c2cc(C)cc(C)c2)C(C)(C)C)c1C
not listed: [4] | [6] | [19]
inactive: all other assays above
